# High-throughput results from PubChem BioAssay.
# Only some compounds are listed: those with a hit (about 2.9% of all), similar ones and a draw of the others.
# TRPML1 inh: human mucolipin-1 channel inhibition. TRPML1-inducible cells, Ca2+ dye fluorescence, FDSS; stronger effect = lower value; inhibition of EC80 agonist-evoked calcium signal. 390,000 tested, 0.02% active. activity change, negative = inhibition, % (test concentration not listed); in the data active = activity change below about -50%;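 note: stimulus is agonist 54-4 at its EC80 concentration; % is set by controls: 0 for no effect and ±100 for the full control effect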
#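 TRPML1-DL cells, Tet-induced overnight (~16 h, 37 °C) at 1,500 cells/well, were loaded with Ca8 no-wash dye plus quencher for 45-90 min at room temperature. Compounds were pinned during FDSS kinetic reading; agonist 54-4 at EC80 (4 uM final) then added.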
# DRD3 agonist: activates the human D3 dopamine receptor; 410,000 tested, 0.58% active; D3R DiscoveRx beta-arrestin cells, luminescence, 90 min; P35462; max activation, %; in the data active = max activation above about 30%; note: 0% is about no effect
# Target sequence (P35462 whole entry, looked up): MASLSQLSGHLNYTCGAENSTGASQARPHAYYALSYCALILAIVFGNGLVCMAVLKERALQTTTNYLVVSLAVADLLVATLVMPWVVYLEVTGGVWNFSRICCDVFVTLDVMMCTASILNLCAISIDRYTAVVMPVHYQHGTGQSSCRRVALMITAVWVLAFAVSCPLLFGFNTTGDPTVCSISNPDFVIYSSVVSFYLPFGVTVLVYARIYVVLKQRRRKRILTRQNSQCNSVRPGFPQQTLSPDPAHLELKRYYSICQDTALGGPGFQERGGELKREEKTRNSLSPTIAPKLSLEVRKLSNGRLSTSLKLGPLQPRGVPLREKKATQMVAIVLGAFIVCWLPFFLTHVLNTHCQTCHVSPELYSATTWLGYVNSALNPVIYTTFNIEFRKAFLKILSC
#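 Cells at 1500/well, incubated overnight, then treated with pinned compounds (dopamine as control) for 90 min at 37 degrees C. DiscoveRx reagent added for 30 - 60 minutes at room temperature; luminescence read.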
# TRPML1 ag: human mucolipin-1 channel agonism; AID 624414; TRPML1-expressing cells, Ca2+ dye fluorescence, FDSS; Q9GZU1; activation, % (concentration not given with the values); 410,000 tested, 0.12% active; in the data active = activation above about 50%; note: 0% is about no effect
#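 Tetracycline-induced TRPML1-DL cells are seeded and incubated overnight before loading with a no-wash Ca2+ dye and quencher. Agonist activity is taken from the 110 s fluorescence read following compound pin-transfer on an FDSS, before EC80 54-4 challenge.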
# DRD3 antagonist: D3 dopamine receptor (human) antagonism. 360,000 tested, 2.5% active. AID 652054. max response, negative = inhibition, %. D3R cells, DiscoveRx beta-arrestin luminescence, antagonist mode; stronger effect = lower value. P35462; in the data active = max response below about -50%; note: % is set by controls: 0 for no effect and ±100 for the full control effect
#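 Cells plated overnight at 1500 cells/well, then exposed to library compounds with dopamine controls for 90 minutes at 37 degrees C. DiscoveRx reagent added for 30–60 minutes at room temperature; luminescence read, quantitative HTS format.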
# * marks the source's active call; other numbers are inactive results; . = no result given.
SMILES,TRPML1 inh,DRD3 agonist,TRPML1 ag,DRD3 antagonist
Cc1cc(OCCCCNC(C)C)cc(C(C)C)c1,-1,-13,1,-69*
CCCCS(=O)(=O)N[C@@H](Cc1ccc(OCCCCC2CCNCC2)cc1)C(=O)O,.,0,.,.
O=C(NCCN1CCN(c2ccccc2)CC1)Nc1ccccc1Cl,7,7,0,-83*
Cc1ccc(NC(=S)NNC(=O)Nc2ccccc2)cc1,5,-18,-1,-52*
COc1ccc(-n2c(SCC(=O)Nc3cccc(C)c3C)nc3c([nH]c4ccccc43)c2=O)cc1,7,-28,0,.
CN1CCN(c2oc(-c3ccc(OCc4ccc(Cl)cc4)cc3)nc2C#N)CC1,.,.,-1,.
CC(C)CCNC(=O)Nc1ccc2c(c1)N(Cc1ccccc1)C(=O)c1ccccc1S2,1,6,0,.
O=C(c1cc2ccccc2o1)N1CCN(S(=O)(=O)c2cccs2)CC1,-14,10,-1,-56*
CCCC(=O)OCCNc1cc(SCc2ccco2)c2nonc2c1[N+](=O)[O-],-9,-4,0,3
Cc1nn(-c2ccccc2)c(NC(=O)c2cccs2)c(-c2ccccc2Cl)c1=O,-20,-7,1,-59*
CCC(CC)c1nnc(NC(=O)Oc2ccccc2)s1,-15,-3,0,-69*
CCCCOc1ccc(C(=O)Nc2cccc(-c3nc4cccnc4s3)c2)cc1,-5,-7,0,.
O=c1[nH]c(=S)[nH]c2c1C(c1cccc(C(F)(F)F)c1)OC(CCc1ccccc1)C2 (configuration not stated),.,-6,0,-71*
CCCCNc1c(-c2ccc(OC)c(SC(C)CC)c2)nc2cc(C)ccn12 (configuration not stated),72,63*,1,4
CC(=O)n1cc([C@H]2C=C(C(=O)NCc3ccccc3)O[C@@H](OCc3ccc(CO)cc3)C2)c2ccccc21,-3,5,0,25
O/N=C/c1cc(Br)ccc1OCc1ccc(F)cc1,14,1,2,10
O=C1c2ccccc2C(=O)N1CCc1c(-c2ccccc2)[nH]c2ccccc12,4,33*,1,139
Cc1c(C(=O)NCc2cccc(C(F)(F)F)c2)sc(=O)n1Cc1cccc(F)c1,.,-9,0,-52*
c1ccc(COc2cccc(-c3cc4nc(NCCc5ccncc5)ccn4n3)c2)cc1,.,88*,1,77
Cc1ccc(S(=O)(=O)c2nc(NCCN(C)C)sc2Cl)cc1,12,-1,0,-68*
Nc1nc(NCc2ccccc2)nc(NCc2ccccc2)c1[N+](=O)[O-],-9,32*,0,7
Cc1ccc2nc(-c3ccc(F)cc3)nc(SCC(=O)NCC3CCCO3)c2c1 (configuration not stated),0,-9,1,0
CCOc1ccccc1N1CCN(CC(=O)NC(C)c2ccccc2)CC1 (configuration not stated),1,-22,-1,-89*
COc1ccc(CN(C)C(c2ccccc2)c2nnnn2-c2ccccc2C)c(OC)c1C (configuration not stated),9,-12,1,0
Clc1ccccc1N1CCN(Cc2c[nH]c3ccccc23)CC1,-7,-29,0,-78*
SMILES,TRPML1 inh,DRD3 agonist,TRPML1 ag,DRD3 antagonist
CCN(CC)S(=O)(=O)c1ccc2c(c1)C(=NO)c1cc(S(=O)(=O)N(CC)CC)ccc1-2,59,-11,0,-80*
Cc1csc2cc(-c3cccc([N+](=O)[O-])c3)c(-c3cccc([N+](=O)[O-])c3)c[n+]12,-2,-23,0,-61*
COC(=O)c1cccc(OCCCN2CCC(C(O)(c3ccccc3)c3ccccc3)CC2)c1,.,-14,7,-93*
Cc1ccc(S(=O)(=O)c2ccc([N+](=O)[O-])cn2)cc1,-17,-31,0,-75*
CC(C)CC(NC(=O)c1ccc(Cl)cc1)C(=O)OCC(=O)c1ccc2c(c1)NC(=O)CO2 (configuration not stated),-6,20,1,-73*
Cc1onc(-c2c(F)cccc2Cl)c1C(=O)N[C@@H]1C(=O)N2[C@@H]1SC(C)(C)[C@@H]2C(=O)O,.,-9,.,.
Cc1ccc(CN2C(=O)c3ccccc3Sc3ccc(C(=O)NCc4ccco4)cc32)cc1,68,-2,4,.
C[C@H](CO)N1C[C@H](C)[C@@H](CN(C)C(=O)Nc2ccc(C(F)(F)F)cc2)Oc2c(NC(=O)Nc3ccc4c(c3)OCO4)cccc2C1=O,0,-12,0,-9
COc1ccc(SCC(CC(C)C)N2CCN(CCc3ccccc3)CCC2=O)cc1 (configuration not stated),-2,.,1,.
CCc1ccc(NC(=O)C(=O)NCCN2CCN(C(=O)c3ccco3)CC2)cc1,15,73*,0,25
CCN(CC(=O)Nc1ccc([N+](=O)[O-])cc1OC)c1ccccc1,4,-2,0,-68*
O=C(OCCN1CCCCC1)c1cc2ccccc2o1,-9,1,0,-66*
O=C(CCC1COc2ccccc2O1)Nc1cccnc1 (configuration not stated),2,33*,-1,25
N#C/C(=C\c1ccc(Cl)c([N+](=O)[O-])c1)c1ccccn1,4,-12,-1,-55*
CC(C)c1cccc(OCCN2CCCC2)c1,13,-19,0,-100*
CC(C)(C)c1nnc(NS(=O)(=O)c2cc(Cl)ccc2Cl)s1,-11,4,0,-11
Cc1cc(Nc2cccc(Br)c2)n2c(nc3ccccc32)c1C#N,6,-6,4,.
COc1ccc(NC(=O)CN(C)CC(=O)N(C)C2(C#N)CCC(C)CC2)cc1 (configuration not stated),14,0,0,-50*
Cc1ccc2[nH]nc(C(=O)N3CCCC(C(=O)c4ccc(Cl)cc4)C3)c2c1 (configuration not stated),1,34*,1,33
CN1CCc2nc(SCc3ccc(Cl)cc3)c(C#N)c(-c3cccs3)c2C1,21,-38,1,-60*
O=C1c2ccccc2C(=O)N1c1nc(-c2ccc(F)cc2)cs1,.,.,-1,.
CC(C)n1[nH]c2ccccc2c1=O,.,-16,0,-66*
S=C(NCCc1ccccc1)NC1CCC(NC(=S)NCCc2ccccc2)CC1 (configuration not stated),-6,4,0,-6
CSc1ccccc1C(=O)NCC(c1ccco1)N1CCCCC1 (configuration not stated),8,-9,-1,7
CC(C)CCNC(=O)CN1C(=O)c2cccnc2Oc2ccccc21,13,8,2,.
CCC(C)Nc1ccc(NC(C)CC)cc1 (configuration not stated),-11,0,-1,-51*
COc1ccc(N2CCN(C(=O)C3CCN(S(=O)(=O)c4cn(C)cn4)CC3)CC2)cc1,49,-9,0,.
COc1ccc(CN(C)CCc2ccccn2)cc1OC,5,-4,0,-76*
